# High-throughput results: PubChem BioAssay, The Scripps Research Institute Molecular Screening Center
# In the library only some 2.5% were active in any assay of this set; here they are far more common.
# PRMT1 FP inh – PRMT1 (human) inhibition, primary screen. 370,000 tested, 1.3% active. recombinant PRMT1, activity-based probe fluorescence polarization. Q99873. AID 652257. inhibition, % at 2.79 µM;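 active = inhibition above about 21% made by adding two undisclosed values, limit read from the data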
# UHRF1 MBD2 ctr – UHRF1 methyl-DNA binding inhibition. Q96T88. UHRF1 binding to methylated oligo, TR-FRET. inhibition, % at 4.4 µM. 370,000 tested, 0.75% active. AID 687016;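 also: UHRF1 SRA domain binding a hemimethylated CpG hairpin DNA probe; 0% = median of test compound wells and 100% = reference inhibitor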
# LEDGF integ inh – blocks HIV-1 LEDGF/p75-dependent DNA integration; inhibition, % at 3.7 µM; AID 743269; 370,000 tested, 0.64% active; TR-FRET IN-LEDGF/p75 DNA integration, Eu/Cy5;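 active = inhibition above the screen-wide mean plus 3 SD, cut at about 13% in these data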;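 also: signal is the Cy5 over europium emission ratio at 671 and 618 nm; 0% = plate median of compound wells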
# MBD2 DNA inh – MBD2-methylated oligo binding inhibition; Q9UBB5; TR-FRET, MBD2 binding to methylated oligonucleotide; inhibition, % at 4.4 µM; 370,000 tested, 0.31% active; AID 686964; in the data active = inhibition above about 13%
# Target sequence (Q9UBB5 whole entry, looked up): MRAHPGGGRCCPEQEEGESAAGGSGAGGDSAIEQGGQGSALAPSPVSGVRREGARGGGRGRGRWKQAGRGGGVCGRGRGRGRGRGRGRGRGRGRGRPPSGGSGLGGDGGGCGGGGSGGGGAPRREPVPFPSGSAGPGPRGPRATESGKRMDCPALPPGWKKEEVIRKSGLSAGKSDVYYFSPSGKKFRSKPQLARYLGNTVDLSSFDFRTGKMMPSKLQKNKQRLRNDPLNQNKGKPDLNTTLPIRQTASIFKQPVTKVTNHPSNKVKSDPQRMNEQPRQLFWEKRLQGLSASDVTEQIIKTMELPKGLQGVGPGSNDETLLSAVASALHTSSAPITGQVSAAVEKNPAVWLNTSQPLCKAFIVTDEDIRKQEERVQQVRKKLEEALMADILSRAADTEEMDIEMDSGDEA
# UHRF1 DNA bind – counter-screen for MBD2 inhibitors: human UHRF1 methylated DNA binding inhibitors; shares compounds with MBD2 DNA inh; UHRF1 binding to methylated oligonucleotide, TR-FRET; inhibition, % at 4.4 µM; 1,000 tested, 25% active; AID 720530;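 also: UHRF1 SRA domain binding a labeled hemimethylated CpG hairpin DNA; 0% = vehicle only and 100% = reference inhibitor with vehicle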
# MBD2 DBD conf – confirmation of human MBD2-DBD methylated oligonucleotide binding inhibitors; inhibition, % at 4.4 µM; 1,000 tested, 26% active; shares compounds with MBD2 DNA inh; AID 720531; TR-FRET MBD2-DBD binding to methylated oligonucleotide; in the data active = inhibition above about 14%
# Active calls of the source: *; . = no result shown. Rule as the data show it, unless noted: active = inhibition above about 21%; inactive = the rest.
SMILES,PRMT1 FP inh,UHRF1 MBD2 ctr,LEDGF integ inh,MBD2 DNA inh,UHRF1 DNA bind,MBD2 DBD conf
O=C(Cc1ccccc1)NC1CCCc2c1cnn2-c1ccc(F)cc1F (configuration not stated),3.1,7.4,-5.8,-1.4,.,.
CC1CCCCC1NC(=O)CSc1nncs1 (configuration not stated),-0.2,0.1,0.1,13.7*,7.5,1.3
Cc1c(C(N)=O)cc([N+](=O)[O-])cc1[N+](=O)[O-],9.9,22.5*,2.0,17.0*,4.8,2.1
Cn1c(=O)n(Cc2ccccc2)c2ccccc21,2.8,1.4,-5.2,2.0,.,.
O=C(c1ccccc1)c1ccc2c(c1)OCCCO2,-4.4,0.0,3.4,-5.2,.,.
C=C(C)Cn1c(COc2ccccc2)nnc1SCC(=O)O,-0.7,-0.2,1.8,15.3*,4.1,2.9
Cc1ccc(S(=O)(=O)N2CCN(C(=O)c3cc4c(s3)CCCC4)CC2)cc1,-1.1,4.6,6.1,-1.6,.,.
Cc1ccc(SCCN2CCC(C(C)(C)C)CCC2=O)cc1 (configuration not stated),2.4,29.8*,11.6,13.6*,4.7,4.0
Cc1ccc(-c2nc3c4ccccc4ccn3c2Cc2cccc(F)c2)cc1,6.4,9.1,0.1,4.6,.,.
Cc1ccccc1/C=N/n1c(-c2cc(-c3ccccc3)n[nH]2)n[nH]c1=S,15.9,0.8,-8.4,-4.2,.,.
C=CCn1c(C)cc(C(=O)CSc2nc3ccccc3[nH]2)c1C,-3.9,-3.3,-1.8,19.5*,8.6,2.1
O=C(COC(=O)/C=C/c1ccco1)Nc1ccccc1,0.4,4.0,4.0,0.9,.,.
Cc1ccc(S(=O)(=O)N2C[C@@H](C)[C@]3(C2)[C@H](O)[C@H](OC(=O)Nc2c(C)noc2C)C[C@H]2C(=O)N(c4ccccc4)C(=O)[C@H]23)cc1,2.0,0.2,0.6,-3.0,.,.
Cc1cscc1NC(=O)/C=C/C(=O)O,2.7,-4.1,-1.2,3.6,.,.
O=C(CCNC(=O)C1CCN(S(=O)(=O)c2ccccc2)CC1)NCc1cccnc1,3.5,3.9,-1.4,1.9,.,.
C/C(=N\NC(=O)CCCCCNC(=O)c1ccccc1)c1ccccc1O,-1.7,1.7,0.0,0.4,.,.
O=C(Nc1nnc(SCC(=O)N2CCCCC2)s1)c1c(F)cccc1F,-2.6,-2.3,0.2,32.9*,6.7,2.9
O=C(NCCC1CCCCN1S(=O)(=O)c1cccs1)C(=O)Nc1cccc(F)c1 (configuration not stated),-0.3,-1.1,-4.4,-1.4,.,.
CC(=O)Nc1sc2c(c1-c1nc3ccccc3s1)CN(C(C)C)CC2,3.4,2.9,2.5,36.1*,24.1*,57.0*
CCOc1cc(/C=N/n2cnnc2)ccc1OS(=O)(=O)c1ccc(C)cc1,2.6,5.3,-6.0,14.3*,7.1,2.1
COCCOC(=O)C1=C(C)NC(=O)NC1c1cn(-c2ccccc2)nc1-c1cccs1 (configuration not stated),-4.6,-0.8,1.2,-1.3,.,.
CCC(=O)N1Cc2cc(C(=O)NCC(F)(F)F)nc(-c3cccc(-c4cncnc4)c3)c2[C@H]1CCO,-4.9,25.6*,8.0,13.7*,1.7,3.0
Cc1ccc(N(CN2CCCC2=O)C(=O)c2ccccc2)cc1,-3.0,-3.7,-0.9,17.1*,7.7,5.1
Oc1ccc(N2CCN(Cc3c(-c4ccccc4)nc4ccccn34)CC2)cc1,22.3*,0.2,-1.2,80.5*,9.5,1.7
Cc1cccc(C)c1NC(=O)C1c2cccc[n+]2CC(=O)N1Cc1cccs1 (configuration not stated),2.8,-0.7,-0.6,46.4*,1.3,3.2
SMILES,PRMT1 FP inh,UHRF1 MBD2 ctr,LEDGF integ inh,MBD2 DNA inh,UHRF1 DNA bind,MBD2 DBD conf
COC(=O)[C@H](Cc1c[nH]c2ccccc12)NC(=O)Nc1ccccc1OC,-4.5,-2.7,-0.5,2.4,.,.
CCCN1CCC(NC(=O)C2CCN(C(C)=O)CC2)CC1,-1.7,2.0,3.3,0.9,.,.
Cc1cc(C)cc(N(CC(=O)NC2CCCCCC2)S(=O)(=O)c2c(C)[nH]c(=O)[nH]c2=O)c1,-1.9,-1.4,1.2,-0.8,.,.
CCOC(=O)c1sc2nc(-c3cccnc3)ccc2c1N,-2.5,1.7,2.8,-5.7,.,.
O=C(c1ccccc1F)c1cc2c(cc1[N+](=O)[O-])OCCO2,3.2,18.3,0.6,14.6*,6.8,1.3
COCCCNC(=O)c1cc2c(=O)n3cccc(C)c3nc2n(C(C)C)c1=N,0.8,21.6*,3.8,13.6*,3.2,2.3
Cc1ccc(S(=O)(=O)N2CCOCC2)cc1NC(=O)Cn1c(=O)ccn(Cc2ccccc2)c1=O,-1.5,-2.6,1.2,14.4*,6.9,0.9
CC(C)(C)C(=O)NC1CCN(S(=O)(=O)c2ccccc2F)CC1,-1.4,-0.8,3.9,14.6*,6.8,2.6
CCCCn1nnnc1C1(C)CCC(=O)N1Cc1cccnc1 (configuration not stated),-1.0,3.5,-2.2,5.9,.,.
Cc1cccc2cc(C(c3nnnn3CC3CCCO3)N3CCCc4ccccc43)c(=O)[nH]c12 (configuration not stated),1.1,-1.2,-1.0,18.3*,0.8,1.6
COc1ccccc1NC(=O)Nc1ccc(CC#N)cc1,-3.0,-2.5,0.6,60.4*,8.1,1.9
Cc1nccn1-c1ccc(C=O)cc1,-0.7,2.5,2.0,40.5*,-0.3,3.2
Cc1ccccc1N1CCN(C2CCCN(C(=O)CCN3CCCO3)C2)CC1 (configuration not stated),-2.0,2.8,2.3,2.7,.,.
Cc1ccc(NC(=O)C2CCN(S(=O)(=O)c3cnc[nH]3)CC2)cc1C,1.0,-0.4,1.1,3.1,.,.
Nn1c(-c2ccc(O)cc2)nnc1-c1ccc(O)cc1,0.3,2.5,2.3,22.8*,5.3,3.4
O=c1c2cc([N+](=O)[O-])cc([N+](=O)[O-])c2[nH]n1-c1ccccc1,4.3,-8.8,-7.9,-7.8,.,.
c1ccc2c(c1)c1c(c3ccccc32)CN2CCCC2C1 (configuration not stated),-1.6,26.3*,4.8,36.5*,33.8*,49.0*
CNc1oc(-c2ccccc2)nc1S(=O)(=O)c1ccc(C)cc1,7.7,3.6,-6.4,11.8,.,.
COc1ccc(-n2nnnc2-c2ccc(S(C)(=O)=O)cc2Cl)cc1,4.2,24.0*,5.0,13.3*,0.7,5.3
CCCNC(=O)C1(C)CCCN(C(=O)c2ccccc2OC(F)(F)F)C1 (configuration not stated),1.3,-1.2,-5.2,4.7,.,.
COc1ccc(/C=C(\C#N)C(=O)N2CCOCC2)cc1Br,0.4,0.7,-1.1,40.8*,4.5,1.8
Cc1ccc(OCC(=O)NNC(=O)C2CCCO2)c(C)c1 (configuration not stated),4.0,2.5,-0.6,18.4*,8.2,1.4
COc1cc2cc(CCCOC(=O)c3ccc(C(F)(F)F)cc3)oc(=O)c2cc1OC,-1.6,2.0,2.4,19.7*,1.8,8.1
